The structures appear in SMILES notation. Results filed as inconclusive are left out. Entries that show only a call come without a potency. Calls of active or inactive are those of the source. Calls come from the whole dose curve.

A short description of the first assay: Confirmatory qHTS for VERO E6 Cytotoxicity Assay: Counterscreen for SARS-CoV-2 CPE Assay (AID 1508605). Note: nearly all actives have a fitted effect of over 60% in size. Conditions: cell viability luminescence; series mostly up to 20 µM. On the technique in general: In qHTS, concentration-response curves come from the screen itself.
As to `Clc1ccc2c(c1)N=C(N1CCNCC1)c1ccccc1N2`, the Potency entry is “inactive”.

As for `O=S(=O)(c1cccc2c(Cl)cccc12)N1CCCNCC1`, the Potency entry was “inactive”.

For `O=S(=O)(c1cccc2c(I)cccc12)N1CCCNCC1`, the Potency entry is “inactive”.

For the compound `CN(C)CCCN1c2ccccc2CCc2ccccc21`, the Potency entry is “inactive”.

A further assay is described as follows: Confirmatory qHTS for activators (rescue) of SARS-CoV-2 Cytopathic Effect (CPE) (AID 1508606). Note: nearly all actives have a fitted effect of over 70% in size. Note: potency is the fitted concentration of half-maximal effect. The following applies: Vero E6 SARS-CoV-2 CPE rescue, viability luminescence; series mostly up to 20 µM.
On to `C=C1C(=O)[C@@]23C(CC[C@@H]1[C@H]2O)[C@@]12CO[C@]3(O)[C@@H](O)[C@@H]1C(C)(C)CC[C@@H]2O` (stereo partly drawn), for which the Potency was 10 µM (active).

As for `OCCCNc1cc(-c2ccnc(Nc3cccc(Cl)c3)n2)ccn1`, the Potency was 5.62 µM (active).

As to `Cc1ccc(C(=O)Nc2cccc(C(F)(F)F)c2)cc1Nc1nc(-c2cccnc2)nc2c1cnn2C`, the Potency is 1.41 µM (active).

On to `CCc1nc(-c2cccc(C)c2)c(-c2ccnc(NC(=O)c3ccccc3)c2)s1`, for which the Potency entry was “inactive”.

For the origin of these results see PubChem BioAssay (NCATS).
